PubChem BioAssay AID1159580 (chemical genetic matrix, 2015)
“And” between values parts separate entries of the source, which are not always exact repeats. Equal entries are not always repeated. The campaign covered roughly 5,500 compounds. About 2,000 (36%) were called active. Inconclusive results (about 18%) are left out. Cut-off read from the data, not from the text of the source: active = normalized growth mostly below about 0.91 (no sharp cut-off); inconclusive = no clear call, values can overlap the other calls; inactive = mostly above about 0.92. The list shows a part of the results.

Test: chemical genetic growth profiling, strain panel (AID 1159580);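 note: tested at 20 µM; growth read once vehicle control cultures reached saturation at 30 °C; 1 = growth at the plate median or of vehicle wells; lower values mean less growth of the strain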
Details: S. cerevisiae deletion strains, growth OD

Measured: normalized growth

C[C@]12CCC(=O)C=C1CCC1C2CC[C@@]2(C)C1CC[C@@H]2O (some centres not stated)
inactive: locus YAL013W, strain DEP1, active compounds read low 1.01 | locus YAL021C, strain ccr4, active compounds read low 0.967 | locus YAL026C, strain drs2, active compounds read low 1 | locus YAL030W, strain snc1, active compounds read low 0.997 | locus YBL061C, strain skt5, active compounds read low 0.987 | locus YBR009C, strain hhf1, active compounds read low 0.99 | locus YBR021W, strain FUR4, active compounds read low 0.97 | locus YBR023C, strain chs3, active compounds read low 0.988 | locus YBR171W, strain sec66, active compounds read low 0.969 | locus YBR229C, strain ROT2, active compounds read low 1.02 | locus YBR231C, strain swc5, active compounds read low 0.99 | locus YBR279W, strain paf1, active compounds read low 0.998 | locus YCL011C, strain gbp2, active compounds read low 0.993 | locus YCL016C, strain dcc1, active compounds read low 0.988 | locus YCL029C, strain bik1, active compounds read low 1.02 | locus YCL061C, strain MRC1, active compounds read low 0.993 | locus YCL069W, strain vba3, active compounds read low 0.999 | locus YCR088W, strain abp1, active compounds read low 1 | locus YDL005C, strain med2, active compounds read low 0.989 | locus YDL035C, strain GPR1, active compounds read low 0.988 | locus YDL040C, strain nat1, active compounds read low 0.985 | locus YDL074C, strain BRE1, active compounds read low 0.995 | locus YDL101C, strain DUN1, active compounds read low 1.01 | locus YDL134C, strain PPH21, active compounds read low 1.03 | locus YDL185W, strain tfp1, active compounds read low 1.03 | locus YDL192W, strain arf1, active compounds read low 1.03 | locus YDR001C, strain nth1, active compounds read low 0.996 | locus YDR069C, strain doa4, active compounds read low 0.977 | locus YDR101C, strain arx1, active compounds read low 1.01 | locus YDR137W, strain rgp1, active compounds read low 0.96 | locus YDR150W, strain NUM1, active compounds read low 1.03 | locus YDR159W, strain sac3, active compounds read low 0.963 | locus YDR162C, strain NBP2, active compounds read low 0.996 | locus YDR195W, strain ref2 1.01 | locus YDR297W, strain sur2, active compounds read low 0.993 | locus YDR318W, strain mcm21, active compounds read low 1.02 | locus YDR334W, strain swr1, active compounds read low 1.01 | locus YDR335W, strain msn5, active compounds read low 0.989 | locus YDR388W, active compounds read low 1.03 | locus YDR392W, strain spt3, active compounds read low 0.934 | locus YDR502C, strain sam2, active compounds read low 1.01 | locus YEL003W, strain gim4, active compounds read low 0.983 | locus YEL037C, strain rad23, active compounds read low 0.994 | locus YEL061C, strain CIN8 (second series), active compounds read low 0.988 | locus YEL061C, strain CIN8, active compounds read low 1.02 | locus YER015W, strain faa2, active compounds read low 0.995 | locus YER016W, strain bim1, active compounds read low 0.989 | locus YER110C, active compounds read low 1.04 | locus YER111C, strain swi4, active compounds read low 0.986 | locus YER155C, strain BEM2 (second series), active compounds read low 0.981 | locus YER155C, strain BEM2, active compounds read low 1.01 | locus YER167W, strain BCK2, active compounds read low 1.05 | locus YFR010W, strain ubp6, active compounds read low 1 | locus YGL078C, strain dbp3, active compounds read low 0.985 | locus YGL086W, strain mad1, active compounds read low 1.03 | locus YGL167C, strain pmr1, active compounds read low 0.964 | locus YGL173C, strain kem1, active compounds read low 0.967 | locus YGL227W, strain vid30, active compounds read low 0.992 | locus YGL240W, strain doc1, active compounds read low 0.965 | locus YGL248W, strain PDE1, active compounds read low 1.02 | locus YGL253W, strain hxk2, active compounds read low 0.991 | locus YGR078C, strain PAC10, active compounds read low 1.02 | locus YGR135W, strain pre9, active compounds read low 1.01 | locus YGR229C, strain SMI1, active compounds read low 1.04 | locus YGR252W, strain gcn5, active compounds read low 1.01 | locus YHR013C, strain ard1, active compounds read low 1.02 | locus YHR027C, strain rpn1, active compounds read low 0.997 | locus YHR030C, strain SLT2, active compounds read low 1.03 and 1.13 | locus YHR079C, strain IRE1 (second series), active compounds read low 1.02 | locus YHR079C, strain IRE1, active compounds read low 0.993 | locus YHR094C, strain hxt1, active compounds read low 1.03 | locus YHR129C, strain ARP1, active compounds read low 1.03 | locus YHR142W, strain chs7, active compounds read low 0.991 | locus YHR200W, strain rpn10, active compounds read low 1.03 | locus YIL066C, strain RNR3, active compounds read low 1.01 | locus YIL073C, strain SPO22, active compounds read low 1.09 | locus YIL125W, strain kgd1, active compounds read low 1.03 | locus YIR030C, strain dcg1, active compounds read low 1.03 | locus YJL092W, strain hpr5, active compounds read low 0.997 | locus YJL095W, strain BCK1 (second series), active compounds read low 0.987 | locus YJL095W, strain BCK1, active compounds read low 1.02 and 0.998 | locus YJL115W, strain asf1, active compounds read low 0.994 | locus YJL129C, strain trk1, active compounds read low 0.963 | locus YJL134W, strain LCB3, active compounds read low 1.02 | locus YJL154C, strain vps35, active compounds read low 0.997 | locus YJL164C, strain tpk1, active compounds read low 1.01 | locus YJL166W, strain qcr8, active compounds read low 0.986 | locus YJL168C, strain set2, active compounds read low 1.02 | locus YJL187C, strain SWE1 (second series), active compounds read low 1 | locus YJL187C, strain SWE1, active compounds read low 0.992 | locus YJR043C, strain POL32, active compounds read low 1.02 | locus YJR066W, strain TOR1, active compounds read low 0.999
